Hit rate of the full screen: of about 39,000 compounds, about 220 (0.56%) showed activity. The sample as a whole holds a higher share of actives than the screen did.
Test system: Escherichia coli K-12 BW25113
Assay: relative growth (OD600 normalised to plate interquartile mean) (fraction); higher = less growth inhibition, active = 0.2 or less
Conditions: 50 µM; LB; incubation time: overnight (16-24 h)
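Further: Wild-type cells incubated without shaking, value is the mean of two biological replicates.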

Q: For `Cc1ccc2c(c1)[C@](C)(O)CCS2`, which relative growth is on record?
A: 1.01 (inactive)

Q: `COc1ccc(NC(=O)N(C)C[C@H]2Oc3c(NS(=O)(=O)c4c(C)noc4C)cccc3C(=O)N([C@H](C)CO)C[C@H]2C)cc1` was tested. Which relative growth did it give?
A: 0.994 (inactive)

Q: How did the relative growth turn out when `CC(=O)N[C@H]1CC[C@@H](CCNC(=O)C2CC2)O[C@H]1CO` was run?
A: 0.943 (inactive)

Q: Which relative growth does the source give for `COc1ccc(NC(=O)N(C)C[C@@H]2OCCCC[C@@H](C)Oc3ccc(NC(=O)Nc4ccccc4)cc3C(=O)N([C@H](C)CO)C[C@@H]2C)cc1` here?
A: 1.01 (inactive)

Q: With `Nc1ncn(C2OC(CO)C(O)C2O)c(=O)n1` (centres undefined) as the molecule, how does the relative growth read?
A: 0.05 (active)

Q: `CCCC#Cc1ccc2c(c1)O[C@@H](CN(C)C(=O)c1cnccn1)[C@@H](C)CN([C@H](C)CO)S2(=O)=O` was tested. Which relative growth did it give?
A: 0.971 (inactive)

Q: Which relative growth does the source give for `C[C@@H]1CN([C@@H](C)CO)C(=O)c2cc(NS(=O)(=O)c3cn(C)cn3)ccc2O[C@H]1CN(C)S(C)(=O)=O` here?
A: 1.02 (inactive)

Q: How did the relative growth turn out when `C[C@@H]1CCCCO[C@H](CN(C)S(=O)(=O)c2cn(C)cn2)[C@H](C)CN([C@H](C)CO)C(=O)c2cc(NS(C)(=O)=O)ccc2O1` was run?
A: 1.02 (inactive)

Q: `C/C=C/c1ccc2c(c1)O[C@@H](CN(C)Cc1ccc(C(=O)O)cc1)[C@@H](C)CN([C@@H](C)CO)S2(=O)=O` was tested. Which relative growth did it give?
A: 1.02 (inactive)

Q: Which relative growth does the source give for `CC(C)NC(=O)Nc1ccc2c(c1)C(=O)N([C@@H](C)CO)C[C@H](C)[C@H](CN(C)CC1CCCCC1)OCCCC[C@H](C)O2` here?
A: 1.01 (inactive)

Q: `N#CC1C(=O)NC(=O)N=C1Nc1ccccc1` (centres undefined) was tested. Which relative growth did it give?
A: 0.981 (inactive)

Q: `C[C@H](CO)N1C[C@H](C)[C@@H](CN(C)C(=O)NC2CCCCC2)Oc2c(NC(=O)Nc3cccc4ccccc34)cccc2C1=O` was tested. Which relative growth did it give?
A: 0.995 (inactive)

Q: `CC[C@H]1OC(=O)[C@H](C)[C@@H](O[C@H]2C[C@@](C)(OC)[C@@H](O)[C@H](C)O2)[C@H](C)[C@@H](O[C@@H]2O[C@H](C)C[C@H](N(C)C)[C@H]2O)[C@](C)(OC)C[C@@H](C)C(=O)[C@H](C)[C@@H](O)[C@]1(C)O` was tested. Which relative growth did it give?
A: 0.0351 (active)

Q: For `CCn1cc(C(=O)O)c(=O)c2cc(F)c(N3CCN(C(=S)Nc4cc(C(F)(F)F)ccc4Cl)CC3)cc21`, which relative growth is on record?
A: 0.0858 (active)

Q: `C[C@@H]1CCCCO[C@H](CN(C)Cc2ccc3c(c2)OCO3)[C@H](C)CN([C@@H](C)CO)C(=O)c2cc(NC(=O)NC3CCCCC3)ccc2O1` was tested. Which relative growth did it give?
A: 1.01 (inactive)

Q: `O=C(C1CC1)N1CCN(c2ncccn2)CC1` was tested. Which relative growth did it give?
A: 0.991 (inactive)

Q: With `Cc1ccc(S(=O)(=O)N(C)C[C@H]2Oc3c(NS(=O)(=O)c4cn(C)cn4)cccc3C(=O)N([C@@H](C)CO)C[C@@H]2C)cc1` as the molecule, how does the relative growth read?
A: 0.959 (inactive)

Q: `COc1cccc(S(=O)(=O)Nc2ccc3c(c2)[C@@H]2C[C@@H](CC(=O)N4CCCCC4)O[C@@H](CO)[C@@H]2O3)c1` was tested. Which relative growth did it give?
A: 0.993 (inactive)

Q: Which relative growth does the source give for `O=C(O)c1cn(C2CC2)c2cc(N3CCC(O)(COc4ccc(N5C[C@H](CO)OC5=O)cc4F)CC3)c(F)cc2c1=O` here?
A: 0.111 (active)

Q: `C[C@H]1CN([C@@H](C)CO)C(=O)Cc2cc(NC(=O)Nc3ccc4c(c3)OCO4)ccc2O[C@H]1CN(C)S(=O)(=O)c1cn(C)cn1` was tested. Which relative growth did it give?
A: 0.835 (inactive)

Q: For `Cc1ccc(C(=O)O)c(=O)n1C`, which relative growth is on record?
A: 1.02 (inactive)

Q: How did the relative growth turn out when `COc1ccc(S(=O)(=O)N(C)C[C@H]2Oc3ccc(NS(=O)(=O)c4ccc(F)cc4)cc3C(=O)N([C@H](C)CO)C[C@H]2C)cc1` was run?
A: 1.02 (inactive)

Q: Which relative growth does the source give for `CCCC#Cc1ccc2c(c1)O[C@H](CN(C)Cc1ccc3c(c1)OCO3)[C@H](C)CN([C@H](C)CO)S2(=O)=O` here?
A: 1.05 (inactive)

Q: With `C[C@H]1CN([C@@H](C)CO)C(=O)CCCn2cc(nn2)CO[C@@H]1CN(C)S(=O)(=O)c1cccc(C#N)c1` as the molecule, how does the relative growth read?
A: 0.987 (inactive)

Q: `CC(C)NC(=O)N[C@@H]1CC[C@@H](CCN)O[C@H]1CO` was tested. Which relative growth did it give?
A: 0.989 (inactive)

Q: For `C[C@H](CO)N1C[C@H](C)[C@H](CN(C)C(=O)Nc2ccc(C(F)(F)F)cc2)Oc2ccc(NC(=O)CCCCCC(=O)Nc3ccccc3N)cc2C1=O`, which relative growth is on record?
A: 0.925 (inactive)

Q: With `C[C@@H]1CCCCO[C@H](CN(C)C(=O)NC2CCCCC2)[C@@H](C)CN([C@H](C)CO)C(=O)c2cc(NS(=O)(=O)c3ccccc3)ccc2O1` as the molecule, how does the relative growth read?
A: 0.983 (inactive)

Q: How did the relative growth turn out when `C[C@H](CO)N1C[C@H](C)[C@H](CN(C)C(=O)Nc2cccc3ccccc23)Oc2ncc(C#Cc3ccccc3)cc2C1=O` was run?
A: 0.961 (inactive)

Q: Which relative growth does the source give for `CC(C)[C@@H](CC[C@@H](C)[C@H]1CC[C@H]2[C@@H]3[C@H](O)C[C@H]4C[C@@H](NCCCNCCCCN)CC[C@]4(C)[C@H]3CC[C@]12C)OS(=O)(=O)O` here?
A: 0.137 (active)

Q: `C[C@H](CO)N1C[C@H](C)[C@@H](CN(C)Cc2ccc3c(c2)OCO3)Oc2c(NC(=O)Nc3cccc4ccccc34)cccc2C1=O` was tested. Which relative growth did it give?
A: 1.01 (inactive)

Q: Which relative growth does the source give for `C[C@@H]1CN([C@@H](C)CO)C(=O)c2cc(NS(=O)(=O)c3ccc(F)cc3)ccc2O[C@@H](C)CCCCO[C@@H]1CN(C)C(=O)Nc1ccc2c(c1)OCO2` here?
A: 1.01 (inactive)

Q: How did the relative growth turn out when `C[C@H](CO)N1C[C@H](C)[C@H](CN(C)S(=O)(=O)c2cn(C)cn2)OCCCC[C@H](C)Oc2ccc(NS(=O)(=O)c3cccs3)cc2C1=O` was run?
A: 1.01 (inactive)

Q: For `C[C@H]1CN([C@@H](C)CO)C(=O)c2cccc(NC(=O)Nc3ccccc3)c2O[C@@H]1CN(C)S(C)(=O)=O`, which relative growth is on record?
A: 0.991 (inactive)

Q: How did the relative growth turn out when `O=c1[nH]cc(F)c(=O)[nH]1` was run?
A: 0.196 (active)

Q: Which relative growth does the source give for `O=C(O)c1c(O)c2c([nH]c1=O)CCCC2` here?
A: 0.104 (active)

Q: How did the relative growth turn out when `NC(=O)N/N=C/c1ccc([N+](=O)[O-])o1` was run?
A: 0.0425 (active)

Q: With `C[C@@H]1CN([C@H](C)CO)C(=O)c2cc(NS(=O)(=O)c3ccccc3)ccc2O[C@@H](C)CCCCO[C@H]1CN(C)Cc1ccc(C(F)(F)F)cc1` as the molecule, how does the relative growth read?
A: 1.07 (inactive)

Q: `O=C(Cn1nnc2ccccc2c1=O)Nc1nnc[nH]1` was tested. Which relative growth did it give?
A: 0.982 (inactive)

Q: With `CC1c2cccc(O)c2C(=O)C2=C(O)C3(O)C(=O)C(C(N)=O)=C(O)C(N(C)C)C3C(O)C21.Cl` (centres undefined) as the molecule, how does the relative growth read?
A: 0.0595 (active)

Q: `Cc1noc(C)c1NC(=O)N(C)C[C@H]1Oc2ccc(NS(=O)(=O)c3cn(C)cn3)cc2C(=O)N([C@H](C)CO)C[C@H]1C` was tested. Which relative growth did it give?
A: 0.989 (inactive)

Q: For `COc1cccc(S(=O)(=O)Nc2ccc3c(c2)OC[C@H](C)N(C(=O)Cc2cccnc2)C[C@H](C)[C@H](OC)CN(C)C3=O)c1`, which relative growth is on record?
A: 0.963 (inactive)

Q: `CC1(C)S[C@@H]2[C@H](NC(=O)[C@H](N)c3ccc(O)cc3)C(=O)N2[C@H]1C(=O)O` was tested. Which relative growth did it give?
A: 0.516 (inactive)

Q: `Cc1cn(C2CC(N=[N+]=[N-])C(CO)O2)c(=O)[nH]c1=O` (centres undefined) was tested. Which relative growth did it give?
A: 0.0449 (active)

Q: How did the relative growth turn out when `C[C@@H]1CN([C@@H](C)CO)C(=O)Cc2cc(NC(=O)Cc3cn(C)c4ccccc34)ccc2O[C@H]1CN(C)Cc1ccc(C(=O)Nc2ccccc2N)cc1` was run?
A: 0.988 (inactive)

Q: Which relative growth does the source give for `COc1ccc(Cc2nn[nH]n2)cc1` here?
A: 1 (inactive)

Q: For `C[C@H](CO)N1C[C@H](C)[C@@H](CN(C)S(=O)(=O)c2ccccc2)OCCCC[C@H](C)Oc2ccc(NS(=O)(=O)c3cn(C)cn3)cc2C1=O`, which relative growth is on record?
A: 0.993 (inactive)

Q: For `Cl.NCCCC(=O)O` [gamma-AMINOBUTYRIC ACID HYDROCHLORIDE], which relative growth is on record?
A: 0.905 (inactive)

Q: Which relative growth does the source give for `COCC#Cc1ccc2c(c1)O[C@@H](CN(C)S(=O)(=O)c1ccc(C)cc1)[C@@H](C)CN([C@H](C)CO)S2(=O)=O` here?
A: 1.02 (inactive)

Q: How did the relative growth turn out when `C[C@H]1CN([C@@H](C)CO)C(=O)c2cc(NS(=O)(=O)c3cccs3)ccc2O[C@@H]1CN(C)Cc1ccc(Cl)c(Cl)c1` was run?
A: 0.995 (inactive)

Q: Which relative growth does the source give for `CC(=O)Nc1ncc([N+](=O)[O-])s1` here?
A: 0.923 (inactive)

Q: For `NC1(CC(=O)O)CCN(Cc2ccccc2)CC1`, which relative growth is on record?
A: 0.999 (inactive)

Q: `CC[N+](C)(CC)Cc1ccccc1` was tested. Which relative growth did it give?
A: 0.993 (inactive)

Q: Which relative growth does the source give for `O=c1[nH]cc(N2CCCCC2)c(=O)[nH]1` here?
A: 1 (inactive)

Q: Which relative growth does the source give for `C[C@@H]1CN([C@H](C)CO)C(=O)c2cccc(NS(=O)(=O)c3ccc(F)cc3)c2O[C@@H]1CN(C)S(=O)(=O)c1cn(C)cn1` here?
A: 0.99 (inactive)

Q: For `C[C@H]1CCCCO[C@H](CN(C)C(=O)Cc2ccccc2)[C@@H](C)CN([C@@H](C)CO)C(=O)c2cc(NC(=O)c3ccccc3)ccc2O1`, which relative growth is on record?
A: 1.03 (inactive)

Q: `CCS(=O)(=O)Nc1ccc2c(c1)C(=O)N(C)[C@@H]1CC[C@@H](CC(=O)NCc3ccc(OC)cc3)O[C@@H]1CO2` was tested. Which relative growth did it give?
A: 1.01 (inactive)

Q: With `C[C@H](CO)N1C[C@H](C)[C@H](CN(C)Cc2ccc3c(c2)OCO3)OCCCC[C@H](C)Oc2ccc(NS(=O)(=O)c3ccc(F)cc3)cc2C1=O` as the molecule, how does the relative growth read?
A: 0.995 (inactive)

Q: Which relative growth does the source give for `CC1COc2c(N3CCN(C)CC3)c(F)cc3c(=O)c(C(=O)O)cn1c23` (centres undefined) here?
A: 0.0447 (active)

Q: Which relative growth does the source give for `CCC1OC(=O)CC(O)C(C)C(OC2OC(C)C(OC3CC(C)(O)C(O)C(C)O3)C(N(C)C)C2O)C(CC=O)CC(C)C(=O)C=CC(C)=CC1COC1OC(C)C(O)C(OC)C1OC.O=C(O)C(O)C(O)C(=O)O` (centres undefined) here?
A: 1.09 (inactive)

Q: Which relative growth does the source give for `C[C@@H]1CN([C@@H](C)CO)C(=O)c2cccc(NC(=O)C3CCOCC3)c2O[C@@H]1CN(C)C(=O)Nc1ccc2c(c1)OCO2` here?
A: 1.01 (inactive)

Q: With `COc1ccc(S(=O)(=O)N(C)C[C@@H]2Oc3ncc(C#Cc4ccc(F)cc4)cc3C(=O)N([C@H](C)CO)C[C@@H]2C)cc1` as the molecule, how does the relative growth read?
A: 1.05 (inactive)

Q: `CCCCCCCCCCCCCCCCCCCC(=O)N[C@H]1CC[C@@]2(C)[C@@H](C1)C[C@@H](O)[C@@H]1[C@@H]2C[C@H](O)[C@]2(C)[C@@H]([C@H](C)CCC(=O)O)CC[C@@H]12` was tested. Which relative growth did it give?
A: 1.02 (inactive)

Q: With `C[C@@H]1CN([C@H](C)CO)C(=O)c2cccc(NS(=O)(=O)c3ccc(Cl)cc3)c2O[C@H]1CN(C)C(=O)Nc1cccc2ccccc12` as the molecule, how does the relative growth read?
A: 1.02 (inactive)

Q: How did the relative growth turn out when `CC(=O)OCC1=C(C(=O)[O-])N2C(=O)C(NC(=O)Cc3cccs3)C2SC1.[Na+]` (centres undefined) was run?
A: 0.0435 (active)

Q: Which relative growth does the source give for `CC1(C)SC2C(N3C(=O)C(c4ccccc4)NC3(C)C)C(=O)N2C1C(=O)[O-].[K+]` (centres undefined) here?
A: 0.0443 (active)

Q: Which relative growth does the source give for `C[C@H](CO)N1C[C@H](C)[C@@H](CN(C)Cc2ccc3c(c2)OCO3)Oc2c(NC(=O)c3cnccn3)cccc2C1=O` here?
A: 0.969 (inactive)

Q: With `Cc1cn([C@@H]2C[C@H](O)[C@@H](CO)O2)c(=O)[nH]c1=O` as the molecule, how does the relative growth read?
A: 0.988 (inactive)

Q: `Cl.NC1CCN(c2c(F)cc3c(=O)c(C(=O)O)cn(C4CC4)c3c2Cl)C1` (centres undefined) was tested. Which relative growth did it give?
A: 0.0438 (active)

Q: For `C[C@@H]1CN([C@H](C)CO)C(=O)c2ccccc2-c2ccccc2CO[C@@H]1CN(C)C(=O)Nc1cccc(F)c1`, which relative growth is on record?
A: 1.01 (inactive)

From the supplement of paper PMC9446081
